6 molecules from PubChem BioAssay (EPA / NIEHS) can be followed below.

The source made the active and inactive calls. Rule for the calls: active = hit-call score of the fitted dose curve at least 0.9, where 1 is the maximum; inactive = score below 0.9.

The term AC50 denotes the concentration at which the activity in the assay is half-maximal.

Holding throughout (conditions): mRNA level, 48 h; actives raise or lower the signal
Read-out in one experiment: BCL2L11 (gene 10018)
The experiment in a line: LTEA_HepaRG_BCL2L11: Life Technologies and Expression Analysis (LTEA) Assay for Bcl-2 (BCL2L11) gene using HepaRG (AID 2283473). In a few lines:
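BCL2L11 transcript levels are measured by Fluidigm qRT-PCR, normalized to three housekeeping genes. HepaRG cultures were plated 48 h, then treated 48 h with test chemical (top 100 uM, half-log, 0.5% DMSO vehicle); curves were fitted bidirectionally against DMSO.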

Read-out in experiment [1]: Apolipoprotein A-V (APOA5) gene, APOA5 (gene 116519)
The experiment in a line: LTEA_HepaRG_APOA5: Life Technologies and Expression Analysis (LTEA) Assay for Apolipoprotein A-V (APOA5) gene using HepaRG (AID 2283474). In a few lines: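 APOA5 transcript levels were quantified by qRT-PCR, normalized to three housekeeping genes, after 48 h chemical treatment of HepaRG cells (8 points, 100 uM maximum, half-log steps, 0.5% DMSO). Curves fitted in both directions against vehicle.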

Read-out in experiment [2]: Apoptosis regulator Bcl-2 (Homo sapiens) (UniProt P10415)
In words: LTEA_HepaRG_BCL2: Life Technologies and Expression Analysis (LTEA) Assay for Bcl-2 gene using HepaRG (AID 2283475). An outline of the steps:
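Differentiated human HepaRG cells in serum-free induction medium exposed 48 h, in duplicate, to 8-point half-log series from 100 uM in 0.5% DMSO. BCL2 mRNA by qRT-PCR (TaqMan/Fluidigm), normalized to ACTB, GAPDH, POLR2A; bidirectional fit against DMSO.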

Read-out in experiment [3]: Bcl-2 (BID) gene, BID (gene 637)
The experiment in a line: LTEA_HepaRG_BID: Life Technologies and Expression Analysis (LTEA) Assay for Bcl-2 (BID) gene using HepaRG (AID 2283476). In a few lines: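 Gene expression by qRT-PCR in HepaRG cells after 48 h exposure, duplicate wells, eight half-log concentrations topping at 100 uM in 0.5% DMSO. Normalized to ACTB, GAPDH, POLR2A; bidirectional fitting relative to DMSO.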

Read-out in a further experiment: Caspase-3 (Homo sapiens) (UniProt P42574)
The experiment in a line: LTEA_HepaRG_CASP3: Life Technologies and Expression Analysis (LTEA) Assay for cysteine-aspartic acid protease (CASP3) using HepaRG (AID 2283477). An outline of the steps:
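Expression of CASP3 was quantified by TaqMan qRT-PCR against three housekeeping genes (ACTB, GAPDH, POLR2A), bidirectionally versus 0.5% DMSO. HepaRG cultures received compounds in duplicate, top 100 uM with half-log steps, for 48 h in serum-free induction medium.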

Read-out in experiment [4]: Cytochrome P450 (CYP24A1), CYP24A1 (gene 1591)
The experiment in a line: LTEA_HepaRG_CYP24A1: Life Technologies and Expression Analysis (LTEA) Assay for Cytochrome P450 (CYP24A1) using HepaRG (AID 2283478). In a few lines:
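mRNA of CYP24A1 quantified by TaqMan qRT-PCR (ACTB/GAPDH/POLR2A normalization) after 48 h chemical exposure of HepaRG cells, top concentration 100 uM, half-log steps, 0.5% DMSO vehicle, duplicates. Curves fitted bidirectionally against DMSO baseline.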

Read-out in experiment [5]: Cytochrome P450 (CYP1A2), CYP1A2 (gene 1544)
In words: LTEA_HepaRG_CYP1A2: Life Technologies and Expression Analysis (LTEA) Assay for Cytochrome P450 (CYP1A2) using HepaRG (AID 2283479). An outline of the steps:
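CYP1A2 transcript measured by TaqMan qRT-PCR against three housekeeping genes after 48-hour chemical exposure of HepaRG cells. Eight-point half-log series topping at 100 uM in 0.5% DMSO, duplicates; gain or loss fitted relative to vehicle.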

Read-out in experiment [6]: cysteine-aspartic acid protease (CASP8), CASP8 (gene 841)
The experiment in a line: LTEA_HepaRG_CASP8: Life Technologies and Expression Analysis (LTEA) Assay for cysteine-aspartic acid protease (CASP8) using HepaRG (AID 2283480). In a few lines:
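HepaRG, 48 h exposure, duplicate wells; 8 conc, half-log from 100 uM, 0.5% DMSO. Serum-free induction medium. CASP8 mRNA by TaqMan qRT-PCR, norm. ACTB/GAPDH/POLR2A; gain/loss fitted vs DMSO.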

Read-out in experiment [7]: Cytochrome P450 (CYP2B6), CYP2B6 (gene 1555)
The experiment in a line: LTEA_HepaRG_CYP2B6: Life Technologies and Expression Analysis (LTEA) Assay for Cytochrome P450 (CYP2B6) using HepaRG (AID 2283481). In a few lines:
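CYP2B6 transcript level quantified by qRT-PCR against three housekeeping genes, fitted bidirectionally relative to DMSO. HepaRG cultures received chemicals for 48 h, 8-point half-log series from 100 uM in 0.5% DMSO, duplicate wells, serum-free induction medium.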

Read-out in experiment [8]: Cytochrome P450 2C19 (Homo sapiens) (UniProt P33261)
The experiment in a line: LTEA_HepaRG_CYP2C19: Life Technologies and Expression Analysis (LTEA) Assay for CYP2C19 using HepaRG (AID 2283482). An outline of the steps:
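CYP2C19 transcript levels by qRT-PCR, normalized to three housekeeping genes, in HepaRG cells after 48 h chemical exposure. Eight-point half-log series topping at 100 uM, 0.5% DMSO vehicle. Increases and decreases both fitted against DMSO.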

Read-out in the next experiment: CYP2C8 (gene 1558)
In words: LTEA_HepaRG_CYP2C8: Life Technologies and Expression Analysis (LTEA) Assay for CYP2C8 using HepaRG (AID 2283483). In a few lines:
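CYP2C8 mRNA induction or loss, by qRT-PCR normalized to ACTB/GAPDH/POLR2A, is read in HepaRG cells after 48 h treatment. Concentrations run from 100 uM down in half-log dilutions, with 0.5% DMSO as vehicle and baseline.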

Read-out in the next experiment: CYP2C9 (gene 1559)
The experiment in a line: LTEA_HepaRG_CYP2C9: Life Technologies and Expression Analysis (LTEA) Assay for CYP2C9 using HepaRG (AID 2283484). In a few lines: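 Cells plated 48 h, switched to serum-free induction medium, then treated in duplicate for 48 h at eight concentrations (max 100 uM, 0.5% DMSO). RNA then analysed by qRT-PCR for CYP2C9; curves fitted in both directions relative to DMSO.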

Read-out in another experiment: CYP2E1 (gene 1571)
The experiment in a line: LTEA_HepaRG_CYP2E1: Life Technologies and Expression Analysis (LTEA) Assay for CYP2E1 using HepaRG (AID 2283485). An outline of the steps: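 HepaRG cells, plated 48 h, then exposed 48 h in serum-free induction medium to eight half-log concentrations from 100 uM in 0.5% DMSO, duplicate. CYP2E1 mRNA by qRT-PCR, normalized to ACTB/GAPDH/POLR2A; bidirectional fit versus DMSO.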

Read-out in another experiment: CYP4A11 (gene 1579)
The experiment in a line: LTEA_HepaRG_CYP4A11: Life Technologies and Expression Analysis (LTEA) Assay for CYP4A11 using HepaRG (AID 2283486). In a few lines:
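Readout is CYP4A11 transcript level by qRT-PCR, normalized to three housekeeping genes and fitted bidirectionally against 0.5% DMSO. Human HepaRG cells were treated 48 h, in duplicate, with an 8-point half-log series topping at 100 uM.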

Read-out in experiment [9]: Cytochrome P450 3A4 (Homo sapiens) (UniProt P08684)
The experiment in a line: LTEA_HepaRG_CYP3A4: Life Technologies and Expression Analysis (LTEA) Assay for CYP3A4 using HepaRG (AID 2283487). In a few lines:
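In a human hepatic line (HepaRG), duplicate wells were treated 48 h with up to 100 uM chemical in half-log dilutions. Endpoint: CYP3A4 mRNA induction or loss relative to 0.5% DMSO vehicle, by qRT-PCR.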

Read-out in experiment [10]: DNA damage-inducible transcript 3 (DDIT3), DDIT3 (gene 1649)
In words: LTEA_HepaRG_DDIT3: Life Technologies and Expression Analysis (LTEA) Assay for DNA damage-inducible transcript 3 (DDIT3) using HepaRG (AID 2283488). An outline of the steps: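 HepaRG cells, 48 h after plating, exposed 48 h in serum-free induction medium to 8 half-log concentrations up to 100 uM in 0.5% DMSO, in duplicate. DDIT3 mRNA measured by TaqMan qRT-PCR, normalized to ACTB, GAPDH and POLR2A. Fitted bidirectionally against DMSO.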

Read-out in experiment [11]: Early growth response protein 1 (EGR1) transcription factor, EGR1 (gene 1958)
The experiment in a line: LTEA_HepaRG_EGR1: Life Technologies and Expression Analysis (LTEA) Assay for Early growth response protein 1 (EGR1) transcription factor using HepaRG (AID 2283490). In a few lines: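 Read-out is EGR1 mRNA level by qRT-PCR, normalized to three housekeeping genes and analysed for gain or loss of signal against 0.5% DMSO. Source cells: human HepaRG, treated 48 h at up to 100 uM in half-log dilutions.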

Read-out in experiment [12]: Ezrin (EZR), EZR (gene 7430)
In words: LTEA_HepaRG_EZR: Life Technologies and Expression Analysis (LTEA) Assay for Ezrin (EZR) using HepaRG (AID 2283491). An outline of the steps:
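Gain or loss of EZR mRNA is scored relative to 0.5% DMSO in human HepaRG cultures treated 48 h with test chemicals in duplicate, eight half-log concentrations from 100 uM.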

Read-out in experiment [13]: Cytochrome P450 3A7 (Homo sapiens) (UniProt P24462)
The experiment in a line: LTEA_HepaRG_CYP3A7: Life Technologies and Expression Analysis (LTEA) Assay for CYP3A7 using HepaRG (AID 2283492). In a few lines:
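CYP3A7 transcript measured by qRT-PCR (ACTB, GAPDH, POLR2A normalization) after 48 h chemical exposure of HepaRG cells in duplicate. Eight half-log concentrations, maximum 100 uM, 0.5% DMSO vehicle; bidirectional curve fitting against DMSO baseline.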

Read-out in experiment [14]: Pro-epidermal growth factor (Homo sapiens) (UniProt P01133)
In words: LTEA_HepaRG_EGF: Life Technologies and Expression Analysis (LTEA) Assay for Epidermal growth factor (EGF) using HepaRG (AID 2283489). An outline of the steps: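 EGF transcript measured by Fluidigm TaqMan qRT-PCR with three housekeeping genes for normalization, 48 h after dosing HepaRG cultures in duplicate (top 100 uM, half-log steps, 0.5% DMSO vehicle). Gain or loss relative to DMSO fitted.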

Caspase-3 (Homo sapiens), sequence (P42574 whole entry, looked up): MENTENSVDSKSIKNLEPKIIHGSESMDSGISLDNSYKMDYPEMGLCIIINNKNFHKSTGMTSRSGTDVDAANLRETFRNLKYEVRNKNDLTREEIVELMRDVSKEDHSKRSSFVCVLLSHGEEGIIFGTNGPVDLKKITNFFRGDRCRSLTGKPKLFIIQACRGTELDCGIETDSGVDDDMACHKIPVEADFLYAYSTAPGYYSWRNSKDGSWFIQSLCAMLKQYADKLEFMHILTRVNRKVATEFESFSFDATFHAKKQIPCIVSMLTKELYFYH
Apoptosis regulator Bcl-2 (Homo sapiens), sequence (P10415 whole entry, looked up): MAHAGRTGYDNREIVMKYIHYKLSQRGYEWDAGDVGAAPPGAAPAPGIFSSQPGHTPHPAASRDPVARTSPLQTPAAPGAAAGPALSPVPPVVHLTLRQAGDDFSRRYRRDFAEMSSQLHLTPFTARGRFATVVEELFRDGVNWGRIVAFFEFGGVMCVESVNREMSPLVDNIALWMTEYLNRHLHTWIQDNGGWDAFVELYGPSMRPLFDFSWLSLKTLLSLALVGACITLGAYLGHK
Cytochrome P450 3A7 (Homo sapiens), sequence (P24462 whole entry, looked up): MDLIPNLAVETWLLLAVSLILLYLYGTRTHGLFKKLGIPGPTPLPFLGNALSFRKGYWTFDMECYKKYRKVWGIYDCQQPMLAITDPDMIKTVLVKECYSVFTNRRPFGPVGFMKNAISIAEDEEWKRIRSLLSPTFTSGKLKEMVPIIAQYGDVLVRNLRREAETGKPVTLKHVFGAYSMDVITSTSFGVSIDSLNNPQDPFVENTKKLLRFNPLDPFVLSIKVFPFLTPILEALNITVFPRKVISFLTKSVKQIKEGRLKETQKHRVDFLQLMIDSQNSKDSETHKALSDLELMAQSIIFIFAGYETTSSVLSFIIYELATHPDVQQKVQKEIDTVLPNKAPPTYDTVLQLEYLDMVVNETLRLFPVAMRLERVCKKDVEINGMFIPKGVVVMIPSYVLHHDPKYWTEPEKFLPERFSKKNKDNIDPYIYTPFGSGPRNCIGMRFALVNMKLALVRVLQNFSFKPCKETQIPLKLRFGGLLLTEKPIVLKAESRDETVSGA
Cytochrome P450 2C19 (Homo sapiens), sequence (P33261 whole entry, looked up): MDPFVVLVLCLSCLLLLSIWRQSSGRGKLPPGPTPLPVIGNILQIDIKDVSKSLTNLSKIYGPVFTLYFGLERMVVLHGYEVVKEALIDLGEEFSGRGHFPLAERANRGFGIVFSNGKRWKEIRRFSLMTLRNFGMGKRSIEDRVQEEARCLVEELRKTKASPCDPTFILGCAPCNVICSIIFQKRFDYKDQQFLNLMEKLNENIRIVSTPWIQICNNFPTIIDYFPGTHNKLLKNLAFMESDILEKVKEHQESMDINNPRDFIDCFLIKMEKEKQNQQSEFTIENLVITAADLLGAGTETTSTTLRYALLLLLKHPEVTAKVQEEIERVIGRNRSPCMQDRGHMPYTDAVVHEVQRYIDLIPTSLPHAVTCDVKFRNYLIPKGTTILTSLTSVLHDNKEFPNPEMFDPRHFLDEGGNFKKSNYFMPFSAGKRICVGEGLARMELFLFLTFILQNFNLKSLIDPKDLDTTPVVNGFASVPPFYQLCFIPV
Cytochrome P450 3A4 (Homo sapiens), sequence (P08684 whole entry, looked up): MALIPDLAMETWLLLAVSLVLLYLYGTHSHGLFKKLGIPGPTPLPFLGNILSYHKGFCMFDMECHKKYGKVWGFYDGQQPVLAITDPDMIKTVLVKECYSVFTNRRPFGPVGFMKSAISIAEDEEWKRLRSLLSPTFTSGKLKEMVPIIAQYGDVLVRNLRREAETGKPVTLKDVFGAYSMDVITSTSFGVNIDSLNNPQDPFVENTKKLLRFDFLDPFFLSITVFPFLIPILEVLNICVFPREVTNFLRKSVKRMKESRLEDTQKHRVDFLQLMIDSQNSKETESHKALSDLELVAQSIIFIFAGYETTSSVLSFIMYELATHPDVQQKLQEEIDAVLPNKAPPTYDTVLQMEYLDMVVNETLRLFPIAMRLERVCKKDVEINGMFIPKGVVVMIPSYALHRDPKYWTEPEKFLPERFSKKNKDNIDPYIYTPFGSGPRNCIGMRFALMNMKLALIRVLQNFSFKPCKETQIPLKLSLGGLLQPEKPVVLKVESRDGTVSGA

Turning to `CC(C)CCO`, the call (with BCL2L11 (gene 10018); in experiment [1]; in [2]; in experiment [3]; in the experiment with Caspase-3 (Homo sapiens); in experiment [4]) was inactive. In addition, the result (in experiment [5]; in experiment [6]; in experiment [7]; in [8]; with CYP2C8 (gene 1558); in the experiment with CYP2C9 (gene 1559)) was inactive. Besides, the call (with CYP2E1 (gene 1571); in the experiment with CYP4A11 (gene 1579); in experiment [9]; in experiment [10]; in experiment [11]; in experiment [12]) was inactive. The result in experiment [13] was inactive.
Take `COC(=O)c1c(Cl)c(Cl)c(C(=O)OC)c(Cl)c1Cl`: the molecule was called inactive (with BCL2L11 (gene 10018); in experiment [1]; in experiment [2]; in experiment [3]; with Caspase-3 (Homo sapiens); in [4]). Further, the molecule was classed as inactive (in experiment [5]; in experiment [6]; in experiment [7]; in experiment [8]; in the experiment with CYP2C8 (gene 1558); in the experiment with CYP2C9 (gene 1559)). The result (in the experiment with CYP2E1 (gene 1571); in the experiment with CYP4A11 (gene 1579); in [9]; in experiment [10]; in experiment [14]; in experiment [11]) was inactive. For the same molecule, the outcome in experiment [12] and in experiment [13] was inactive.
In the case of `CCOCCOCCOCCO`, the molecule was classed as inactive (with BCL2L11 (gene 10018); in [1]; in experiment [2]; in [3]; with Caspase-3 (Homo sapiens); in experiment [4]). Further, the result (in experiment [5]; in experiment [6]; in experiment [7]; in experiment [8]; with CYP2C8 (gene 1558); in the experiment with CYP2C9 (gene 1559)) was inactive. Further, the call (with CYP2E1 (gene 1571); in the experiment with CYP4A11 (gene 1579); in experiment [9]; in experiment [10]; in [14]; in experiment [11]) was inactive. The molecule was called inactive in [12] and in experiment [13].
Take `CC[C@H](C)C(=O)O[C@H]1C[C@@H](C)C=C2C=C[C@H](C)[C@H](CC[C@@H]3C[C@@H](O)CC(=O)O3)[C@H]21`: the result (with BCL2L11 (gene 10018); in experiment [2]; in experiment [3]; with Caspase-3 (Homo sapiens); in experiment [4]; in experiment [6]) was inactive. The molecule was called inactive (in experiment [7]; with CYP2C8 (gene 1558); with CYP4A11 (gene 1579); in [10]; in experiment [14]; in experiment [11]). For the same molecule, the outcome in [12] was inactive. Besides, the figures for the AC50 (in experiment [1]; in experiment [5]; with CYP2E1 (gene 1571)) were 9.92 µM (active), 6.18 µM (active) and 29.8 µM (active), respectively.
As for `Nc1nc2ncc(CNc3ccc(C(=O)N[C@@H](CCC(=O)O)C(=O)O)cc3)nc2c(=O)[nH]1`, the outcome (in [1]; in [2]; in experiment [3]; in the experiment with Caspase-3 (Homo sapiens); in experiment [4]; in experiment [5]) was inactive. The outcome (in [6]; in experiment [7]; in experiment [8]; with CYP2C8 (gene 1558); in the experiment with CYP2C9 (gene 1559); in the experiment with CYP2E1 (gene 1571)) was inactive. Also, the call (with CYP4A11 (gene 1579); in experiment [9]; in [10]; in experiment [14]; in experiment [11]; in experiment [12]) was inactive. Also, the outcome in experiment [13] was inactive.
As for `Cc1ccc(O)cc1`, the molecule was called inactive (with BCL2L11 (gene 10018); in [1]; in [2]; in experiment [3]; with Caspase-3 (Homo sapiens); in experiment [6]). The result in [10], in experiment [14], in experiment [11] and in [12] was inactive.
